# Bioassay records as filed in PubChem.
# The list is not random: actives were taken first. Their share in the collection is about 19%.
# Shiga inhibitor: blocks Shiga toxin action in Vero cells; Vero cells, Shiga toxin protein synthesis inhibition reporter; AID 2315; inhibition, % at 38.7 µM; hit rate 9.2% among 290,000; in the data active means inhibition mostly above about 28%, no sharp cut-off; inactive means mostly below about 43%; further: 0% is about no effect
# Pf growth 96h: P. falciparum growth inhibition at 96 hours | hit rate 6.9% among 320,000 | P. falciparum luciferase reporter growth, 96 h | AID 504834 | Potency, µM (titrated, usually from 28.7 µM), without a hit: top-dose activity change, negative = inhibition, hits mostly inhibitors; further: potency means the concentration at half of the fitted maximal effect; on the % scale 0 is the no-effect control and ±100 the full control effect
#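 Luminescence readout: decreased luciferase signal marks inhibited growth of reporter-expressing P. falciparum in infected red cells (2% hematocrit, 0.05% parasitemia final), exposed to compound two generations (96 h, 37 C, 5% CO2).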
# LASV entry inh: blocks Lassa virus binding to or entry into cells | Lassa virus pseudotype entry inhibition, cell reporter | Potency, µM (top dose mostly 37.9 µM), for inactives: at the top dose activity change, negative = inhibition, hits mostly inhibitors | hit rate 1.2% among 300,000; calls by dose curve; tested in HEK293 cells; further: potency means the concentration at half of the fitted maximal effect; on the % scale 0 is the no-effect control and ±100 the full control effect; nearly all actives have a fitted effect of over 50% in size
# MARV entry inh: blocks Marburg virus binding to or entry into cells; Marburg virus pseudotyped entry inhibition, cell reporter; Potency, µM (doses to about 37.8 µM), without a hit: at the highest dose activity change, negative = inhibition, actives largely listed as inhibitors; hit rate 1.8% among 300,000; calls by dose curve; tested in HEK293 cells; further: potency means the concentration at half of the fitted maximal effect; on the % scale 0 is the no-effect control and ±100 the full control effect
# Pf growth 48h: inhibits P. falciparum growth in the first generation, 48 h; hit rate 5.9% among 310,000; AID 504832; Potency, µM (highest dose often 28.7 µM), for the others: at the top dose activity change, negative = inhibition, usual class: inhibitors; P. falciparum luciferase growth in erythrocytes, 48 h; further: potency means the concentration at half of the fitted maximal effect; on the % scale 0 is the no-effect control and ±100 the full control effect
#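 Erythrocytes infected with P. falciparum carrying an integrated firefly luciferase reporter (2% hematocrit, 0.1% parasitemia final) were exposed to compounds in RPMI 1640 with 0.5% Albumax at 37 C, 5% CO2. Growth inhibition was scored as reduced luminescence.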
# CHX counter: counter-screen hit for Shiga toxin inhibitors, cycloheximide; cell reporter, cycloheximide protein synthesis inhibition counterscreen; hit rate 12% among 300,000; max response, %; in the data active means max response mostly above about 13%, no sharp cut-off; inactive means mostly below about 14%; further: read at 38.3 µM for the half of the compounds with a filed dose; 0% is about no effect
# Active calls of the source: *; i = inactive; ? = inconclusive; . = not tested or not shown; [ ] = dose if it differs, or a comment. Unless noted, the call rests on the fitted dose curve; in most records, active means well fitted inhibition curve with a large enough effect; inconclusive means small, poorly fitted or top-dose-only effect, or another doubt; inactive means no such curve, though single readings can be large or run the other way.
SMILES,Shiga inhibitor,Pf growth 96h,LASV entry inh,MARV entry inh,Pf growth 48h,CHX counter
O=C(Cc1cccs1)N=Nc1c(O)[nH]c2ccc(Br)cc12,-4,48%,?,-8%[46.1 µM],5%,-2
COCCCNC(=S)N/N=C/c1ccc(N(C)C)cc1,20,0%,1%,-8%[46.1 µM],10%,18
COc1ccc(N(CC(=O)N2CCN(c3ccc(Cl)cc3)CC2)S(=O)(=O)c2c(C)noc2C)cc1,14,?,.,.,?,-1
O=C(CCCN1CCOC(c2ccccc2)C1)c1ccc(F)cc1 (stereo unspecified),7,-22%,.,.,7%,-2
Cc1ccc(CNC(=O)CSc2nc3ccsc3c(=O)n2NC(=O)c2ccccc2)cc1,32,37%,9%,19%,59%,3
Cc1ccc(CNC(=O)CN(C)S(=O)(=O)c2cccs2)cc1,23,?,8%,8%[46.1 µM],17%,28*
COc1cccc(CN(C)C(=O)C2CCN(S(=O)(=O)c3ccc(C)cc3)CC2)c1OC,.,12µM*,?,?,13µM*,.
CN(CC(=O)NCCc1ccc(Cl)cc1)S(=O)(=O)c1cccs1,34*,-1%,27%,4%[46.1 µM],4%,22*
CC(C)c1ccc(NC(=O)c2cccnc2)cc1,74,7.4µM*,22%,-15%,125%,23*
COc1ccc(CNC(=O)c2cc(C3CC3)nc3c2c(C)nn3-c2cccc(Cl)c2C)cc1,.,.,-2%[46.1 µM],.,.,.
C=CCCN1C(=O)NC(c2ccccc2)C(C(=O)OC)=C1C (stereo unspecified),.,.,.,-16%[14.2 µM],.,.
COc1ccc(NCC(=O)N/N=C/C=C\c2ccccc2)cc1,19*,2.6µM*,?,3%,16%,21*
COc1ccc2[nH]c(O)c(N=NC(=O)Cc3cccs3)c2c1,39*,24%,.,.,5%,27*
Cc1cc(NC(=O)Nc2cccs2)no1,19,-10%,13%,14%,36%,16*
CC(=O)Nc1ccccc1-c1nc2ccccc2n(CC(=O)Nc2ccc(C)c(Cl)c2)c1=O,.,.,?,-10%[46.1 µM],.,.
O=C(Oc1ccc(F)cc1C(=O)/C=C/c1cccs1)c1cccc([N+](=O)[O-])c1,49*,?,?,-2%,?,17
O=C(N/N=C/c1sc(N2CCOCC2)nc1-c1ccccc1)c1cccc(S(=O)(=O)N2CCOCC2)c1,14,2.1µM*,.,.,1.9µM*,0
Cc1noc(C)c1COC(=O)c1ccccc1NC(=O)c1ccco1,-3,?,-19%[46.1 µM],-28%[46.1 µM],?,-1
O=C(CCN1CCCCC1)Nc1ccc(Cl)cc1C(=O)c1ccccc1,-6,?,.,.,?,-6
CCOC(=O)C(C)Sc1ncnc2nc[nH]c12 (stereo unspecified),11,?,-21%[14.3 µM],-9%,-22%,1
Cc1ccc(COc2ccc(-c3nnco3)cc2)cc1,67*,138%,.,.,.,40*
O=C(NCC(=O)N(c1cnc2ccccc2c1)C(C(=O)NC1CCCC1)c1ccncc1)c1ccco1 (stereo unspecified),18,-41%,-4%,2%,6%,15*
C=CCn1c(C)c(C(C)=O)c(N2CCN(C(c3ccccc3)c3ccccc3)CC2)nc1=S,10,?,?,?,?,1
CCc1ccc(NC(=O)c2cc(Br)ccc2Br)cc1,12,-45%,.,.,5%,11
C/C(=N\NC(=O)c1ccccc1C)c1cccnc1,106*,-22%,.,.,50%,31*
SMILES,Shiga inhibitor,Pf growth 96h,LASV entry inh,MARV entry inh,Pf growth 48h,CHX counter
Cc1ccc(-c2nc3c(c(=O)[nH]c(=O)n3Cc3ccccc3)n2Cc2ccccc2)o1,19,?,?,?,5.9µM*,-1
CCOc1ccc(C(C)=O)cc1CC(C(N)=O)C(N)=O,-9,-55%,2%,?,.,-2
COc1ccc(NC(=O)N2CCN(CCC#N)CC2)cc1,-7,79%,-17%,?,.,-4
CCCN(CCC)CCNC(=O)C1CCN(Cc2nc(-c3ccc(Cl)cc3)oc2C)CC1,26,?,?,10µM*,4.7µM*,-3
CN(C)c1ccc(NC(=S)NC23CC4CC(CC(C4)C2)C3)cc1,52*,0.59µM*,?,?,5.2µM*,44*
O=[N+]([O-])c1ccc(C=NNc2ccccc2)cc1,.,.,-15%,?,.,.
c1ccc2[nH]c(CCNC3CCCCC3)nc2c1,16,-1%,-5%,-22%,-9%,-3
COCCn1c(C)cc(C(=O)COc2cccnc2[N+](=O)[O-])c1C,53*,-13%,7%[46.1 µM],24%[46.1 µM],42%,32*
Cc1cccc(NC(=O)CNC(=O)CNC(=O)Cc2ccccc2)c1,-13,?,-21%,?,-9%,1
COc1cccc(/C=C2\SC(=O)N(CC(=O)NC3CCS(=O)(=O)C3)C2=O)c1 (stereo unspecified),8,?,.,.,?,10
COCCN1CCN(c2c3c(nc4cc(-c5cccc(F)c5)nn24)CCC3)CC1,-4,?,0%,-10%,?,2
O=C(C1=NNCC1c1ccccc1)C1OC1c1ccccc1 (stereo unspecified),34*,?,?,?,?,12*
CC(=O)Oc1ccc(/C=N/NC(=O)c2ccc(N(C)S(=O)(=O)c3ccccc3)cc2)cc1,31,?,-22%[46.1 µM],5%[46.1 µM],-21%,-2
O=C(O)c1ccccc1C(=O)Nc1ccccn1,11,-30%,1%,-1%,34%,8
CCn1c(/C=C/c2ccc(F)cc2)nc2ccccc2c1=O,.,?,.,.,?,1
COc1ccc(N(CC(=O)N2CCN(C)CC2)S(=O)(=O)c2cc(C)ccc2OC)cc1Cl,-15,8.3µM*,12%,-14%,-10%,-2
CCCn1c(-c2cccc([N+](=O)[O-])c2)nc2c1c(=O)[nH]c(=O)n2Cc1ccccc1,-7,5.2µM*,?,?,?,-1
CCOc1ccc(-c2cnc3ccccc3n2)cc1,96*,i,.,.,67%,40*
COc1ccc(-n2c(=O)cc(N3CCCCCC3)[nH]c2=O)cc1,10,54%,1%,-4%,10%,9
C/C(=N\NC(=O)c1ccoc1C)c1cccnc1,0,i,2%,-3%,53%,42*
COc1ccc(OC)c(N2Cc3ccccc3C2)c1,3,12µM*,2%,0%,5.9µM*,-1
Cc1nnc(SCc2cc(=O)oc3ccc4ccccc4c23)n1Cc1ccccc1,-15,-13%,?,?,1%,-2
CCN(c1ccccc1)S(=O)(=O)c1ccc(OC)c(NC(=O)C2CC2)c1,.,-24%,.,.,?,.
CCc1cccc(C)c1NC(=O)c1ccc(CN2CCc3ccccc3C2)cc1,-5,1.5µM*,?,?,4.7µM*,-2
CCCC1=Nc2cc(C(=O)N3CCCC3)ccc2Sc2ccc(C)cc21,-10,6%,.,.,12µM*,-3
Cc1ccc(-c2nnc(Nc3ccc(C(N)=O)cc3)c3ccccc23)cc1S(=O)(=O)NCC1CCCO1 (stereo unspecified),2,?,-16%,-4%,8.3µM*,-3
C=CCOc1nc(-c2ccncc2)nc2ccccc12,-14,18%,-4%,?,7.4µM*,3
COc1ccc(C)cc1NC(=O)c1cc2c(s1)CCC2,56,?,-1%,?,12%,20*
